Several values for one entry are separate records, joined by “and”; a condition that tells them apart may be missing. Identical values can stand only once. More than one record can exist for a structure, and the calls need not agree. Activity calls are given as the source filed them. Unless noted, calls come from the whole dose curve; as a rule, active = well fitted curve in the direction sought with a large enough effect in the repeat runs; inconclusive = weak or mixed curves; inactive = no such curve, though single readings can be large; an effect the other way counts as inactive or inconclusive.

For 15 compounds, Potency and activity change results are on record in PubChem BioAssay (Tox21).

A short description of experiment [1]: qHTS assay for identifying genotoxic compounds that show differential cytotoxicity against isogenic chicken DT40 cell lines with known DNA damage response pathways - wild type cell line (AID 743012). Note: nearly all actives have a fitted effect of over 60% in size. Note: potency is the fitted concentration of half-maximal effect. In a few lines:
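First, wild type DT40 cells were plated at 300 per well and equilibrated about 0.5 h at 37 C/5% CO2. Next, compounds in DMSO were added and exposure lasted 40 h. Finally, CellTiter-Glo was added for 30 min at room temperature and luminescence recorded.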
In general terms: qHTS replaces the single test concentration by a dilution series.

The nature of experiment [2]: qHTS assay for identifying genotoxic compounds that show differential cytotoxicity against isogenic chicken DT40 cell lines with known DNA damage response pathways - Rev3 mutant cell line (AID 743014). Note: nearly all actives have a fitted effect of over 55% in size. Note: potency is the fitted concentration of half-maximal effect.
A short description of experiment [3]: qHTS assay for identifying genotoxic compounds that show differential cytotoxicity against isogenic chicken DT40 cell lines with known DNA damage response pathways - Rad54/Ku70 mutant cell line (AID 743015). Note: nearly all actives have a fitted effect of over 60% in size. Note: potency is the fitted concentration of half-maximal effect.
Experiment [4] in a line: qHTS assay to identify small molecule antagonists of the thyroid receptor (TR) signaling pathway - cell viability counter screen (AID 743064). Note: nearly all actives have a fitted effect of over 50% in size. Note: potency is the fitted concentration of half-maximal effect. The essentials: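 GH3.TRE-Luc cells, 4 h pre-plating; cpd + T3 1 nM final; 37 °C 23.5 h; CellTiter-Fluor 30 min; fluorescence read.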
Experiment [5] concerns thyroid hormone receptor (rat, GH3 cells). Description: qHTS assay to identify small molecule agonists of the thyroid receptor (TR) signaling pathway (AID 743066; calls by dose curve).
The nature of experiment [6]: qHTS assay to identify small molecule antagonists of the estrogen receptor alpha (ER-alpha) signaling pathway - cell viability counter screen (AID 743074; calls by dose curve;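 note: HEK293 cells carrying ER-alpha-UAS-bla reporter stimulated with 17beta-estradiol; nearly all actives have a fitted effect of over 45% in size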; note: potency is the fitted concentration of half-maximal effect).
The target of experiment [7] is Estrogen receptor (Homo sapiens) (UniProt P03372). Description: qHTS assay to identify small molecule agonists of the estrogen receptor alpha (ER-alpha) signaling pathway (AID 743075; calls by dose curve; note: potency is the fitted concentration of half-maximal effect).
Sequence of Estrogen receptor (Homo sapiens) (P03372 whole entry, looked up): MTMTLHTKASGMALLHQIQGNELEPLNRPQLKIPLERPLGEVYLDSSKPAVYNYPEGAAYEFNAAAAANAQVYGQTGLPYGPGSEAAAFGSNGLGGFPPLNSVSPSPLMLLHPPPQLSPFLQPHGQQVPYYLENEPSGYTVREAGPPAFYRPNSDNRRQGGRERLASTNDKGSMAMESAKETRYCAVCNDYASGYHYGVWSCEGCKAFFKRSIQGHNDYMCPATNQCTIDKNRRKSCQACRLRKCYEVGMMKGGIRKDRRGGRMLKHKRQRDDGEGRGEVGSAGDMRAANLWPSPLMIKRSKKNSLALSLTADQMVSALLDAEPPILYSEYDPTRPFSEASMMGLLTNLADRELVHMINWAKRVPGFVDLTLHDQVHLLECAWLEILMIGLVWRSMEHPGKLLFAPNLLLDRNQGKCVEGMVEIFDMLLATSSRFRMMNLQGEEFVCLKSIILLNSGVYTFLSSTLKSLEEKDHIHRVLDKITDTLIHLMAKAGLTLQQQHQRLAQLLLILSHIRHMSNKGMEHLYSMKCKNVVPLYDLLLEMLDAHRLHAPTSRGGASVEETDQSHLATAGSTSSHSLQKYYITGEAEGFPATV
The target is the same in experiment [8]. As to the kind of experiment: qHTS assay to identify small molecule agonists of the estrogen receptor alpha (ER-alpha) signaling pathway using the BG1 cell line (AID 743079). Note: nearly all actives have a fitted effect of over 20% in size. Note: potency is the fitted concentration of half-maximal effect.
Experiment [9] in a line: qHTS assay to identify small molecule antagonists of the estrogen receptor alpha (ER-alpha) signaling pathway using the BG1 cell line (AID 743080; calls by dose curve;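 note: BG1 cells stimulated with 17beta-estradiol alongside compound; nearly all actives have a fitted effect of over 25% in size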; note: potency is the fitted concentration of half-maximal effect). The essentials: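 BG1-Luc-4E2 cells (endogenous full-length ER-alpha, 4xERE luciferase) hormone-starved 5 days in charcoal-stripped FBS, plated 4,000/well for 24 h, then compound plus 17beta-estradiol for 21.5 h at 37 C; ONE-Glo luminescence read.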

Experiment [10] in a line: qHTS assay to identify small molecule antagonists of the estrogen receptor alpha (ER-alpha) signaling pathway using the BG1 cell line - cell viability counter screen (AID 743081).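 Note: compound given together with 17beta-estradiol as the ER stimulus; nearly all actives have a fitted effect of over 45% in size.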 Note: potency is the fitted concentration of half-maximal effect.
A further experiment concerns the target Aromatase (Homo sapiens) (UniProt P11511). Description: qHTS assay to identify aromatase inhibitors (AID 743083). Note: nearly all actives have a fitted effect of over 55% in size. Note: potency is the fitted concentration of half-maximal effect.
A short description of experiment [11]: qHTS assay to identify small molecule antagonists of the androgen receptor (AR) signaling pathway - cell viability counter screen (AID 743033; note: nearly all actives have a fitted effect of over 45% in size).
Experiment [12] is described as follows: qHTS assay to identify small molecule antagonists of the thyroid receptor (TR) signaling pathway (AID 743065). Note: nearly all actives have a fitted effect of over 55% in size. Note: potency is the fitted concentration of half-maximal effect. In a few lines: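 GH3.TRE-Luc rat pituitary cells (two TREs driving luciferase) were dosed with compound, then stimulated with 1 nM T3 (final) for 23.5 h at 37 C. ONE-Glo luminescence was the read-out, with CellTiter-Fluor fluorescence as the cytotoxicity counter-screen.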

Experiment [13] is described as follows: qHTS assay to identify small molecule antagonists of the androgen receptor (AR) signaling pathway using the MDA cell line - cell viability counter screen (AID 743041; note: nearly all actives have a fitted effect of over 45% in size). The essentials:
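MDA-kb2 AR-luc cells (MMTV-luciferase, AR/GR responsive) treated with compounds plus R1881 agonist for 16 h at 37C. CellTiter-Fluor added at 15.5 h; fluorescence read after 30 min in the same wells.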

Experiment [14] addresses Androgen receptor (Homo sapiens) (UniProt P10275). Description: qHTS assay to identify small molecule agonists of the androgen receptor (AR) signaling pathway using the MDA cell line (AID 743040; note: nearly all actives have a fitted effect of over 20% in size). To be noted: MDA-kb2 AR-luc cells, MMTV luciferase, 16 h, stronger effect = higher value. In a few lines: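 MDA-kb2 breast carcinoma cells carrying MMTV-luciferase (responsive to AR and GR), plated 5 h then treated 16 h with compounds at 37C, 0% CO2. Read-out was ONE-Glo luminescence after 30 min at room temperature.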

Experiment [15] has the same target. As to the kind of experiment: qHTS assay to identify small molecule antagonists of the androgen receptor (AR) signaling pathway using the MDA cell line (AID 743042; note: nearly all actives have a fitted effect of over 55% in size; note: potency is the fitted concentration of half-maximal effect). The essentials:
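MDA-kb2 breast carcinoma cells carrying MMTV-luciferase (AR/GR responsive) were co-treated with compounds and the agonist R1881 for 16 h at 37C. Inhibition read as ONE-Glo luminescence; CellTiter-Fluor fluorescence measured in parallel for cytotoxicity.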

Experiment [16] concerns the target Estrogen receptor (Homo sapiens) (UniProt P03372). Description: qHTS assay to identify small molecule antagonists of the estrogen receptor alpha (ER-alpha) signaling pathway (AID 743069; active = well fitted curve in the direction sought with a large enough effect in the signal ratio in the repeat runs, not every such curve was filed as active; inconclusive = weak or mixed curves, or effect the other way; inactive = no such curve, though single readings can be large or run the other way; the % refers to the signal ratio; note: potency is the fitted concentration of half-maximal effect). The essentials: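 HEK293 ER-alpha-UAS-bla GripTite cells, held overnight in 2% charcoal-stripped FBS, 5,000 cells/well, preincubated 4 h, then compound plus 17beta-estradiol for 18 h at 37C. Beta-lactamase read by LiveBLAzer B/G FRET substrate, 2 h at room temperature.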

Experiment [17] deals with Androgen receptor (Homo sapiens) (UniProt P10275). As to the kind of experiment: qHTS assay to identify small molecule antagonists of the androgen receptor (AR) signaling pathway (AID 743035; active = well fitted inhibition curve with a large enough effect in the signal ratio in the repeat runs, not every such curve was filed as active; inconclusive = weak or mixed curves, or effect the other way; inactive = no such curve, though single readings can be large or run the other way; the % refers to the signal ratio). In a few lines: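 Beta-lactamase FRET read (2 h RT incubation with LiveBLAzer B/G) following 16 h of compound plus R1881 treatment of AR-UAS-bla HEK293 cells, which had been pre-incubated 4 h at 37C.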
Sequence of Androgen receptor (Homo sapiens) (P10275 whole entry, looked up): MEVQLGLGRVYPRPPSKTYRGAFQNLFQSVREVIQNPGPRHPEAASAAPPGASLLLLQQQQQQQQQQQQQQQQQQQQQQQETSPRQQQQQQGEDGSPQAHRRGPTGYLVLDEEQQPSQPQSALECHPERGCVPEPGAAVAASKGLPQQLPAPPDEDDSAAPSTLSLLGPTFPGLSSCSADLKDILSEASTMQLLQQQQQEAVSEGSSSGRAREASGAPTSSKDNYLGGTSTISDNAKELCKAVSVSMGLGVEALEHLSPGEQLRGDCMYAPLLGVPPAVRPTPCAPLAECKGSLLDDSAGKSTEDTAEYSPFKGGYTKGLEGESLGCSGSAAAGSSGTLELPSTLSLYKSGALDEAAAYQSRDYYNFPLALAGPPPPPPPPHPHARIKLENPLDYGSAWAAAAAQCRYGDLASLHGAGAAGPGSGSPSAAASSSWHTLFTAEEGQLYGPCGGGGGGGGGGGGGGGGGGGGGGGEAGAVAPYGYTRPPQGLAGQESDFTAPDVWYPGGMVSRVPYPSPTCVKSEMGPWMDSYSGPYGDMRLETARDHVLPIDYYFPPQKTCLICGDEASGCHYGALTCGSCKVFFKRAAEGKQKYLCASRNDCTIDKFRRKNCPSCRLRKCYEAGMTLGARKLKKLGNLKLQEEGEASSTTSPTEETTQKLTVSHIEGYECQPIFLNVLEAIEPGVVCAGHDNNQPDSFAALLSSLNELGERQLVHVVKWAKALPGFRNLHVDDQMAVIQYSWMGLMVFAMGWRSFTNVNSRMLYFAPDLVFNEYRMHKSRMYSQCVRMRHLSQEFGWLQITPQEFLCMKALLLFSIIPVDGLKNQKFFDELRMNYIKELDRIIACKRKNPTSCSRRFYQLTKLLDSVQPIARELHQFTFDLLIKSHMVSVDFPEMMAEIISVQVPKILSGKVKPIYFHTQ

The target is the same in experiment [18]. As to the kind of experiment: qHTS assay to identify small molecule agonists of the androgen receptor (AR) signaling pathway (AID 743036; active = well fitted activation curve with a large enough effect in the signal ratio in the repeat runs, with a control signal flat, not every such curve was filed as active; inconclusive = weak or mixed curves, or effect the other way; inactive = no such curve, though single readings can be large or run the other way; the % refers to the signal ratio). The essentials:
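AR-bla HEK293 cells, 2,000/well; 4 h preincubation 37C/5% CO2; compound (DMSO) 16 h at 37C; LiveBLAzer B/G FRET substrate 2 h RT; fluorescence intensity read-out.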

Where [19] appears, read: activity change: at 70.3 µM (top of the series).
% is set by controls: 0 for no effect and ±100 for the full control effect.

Sequence of Aromatase (Homo sapiens) (P11511 whole entry, looked up): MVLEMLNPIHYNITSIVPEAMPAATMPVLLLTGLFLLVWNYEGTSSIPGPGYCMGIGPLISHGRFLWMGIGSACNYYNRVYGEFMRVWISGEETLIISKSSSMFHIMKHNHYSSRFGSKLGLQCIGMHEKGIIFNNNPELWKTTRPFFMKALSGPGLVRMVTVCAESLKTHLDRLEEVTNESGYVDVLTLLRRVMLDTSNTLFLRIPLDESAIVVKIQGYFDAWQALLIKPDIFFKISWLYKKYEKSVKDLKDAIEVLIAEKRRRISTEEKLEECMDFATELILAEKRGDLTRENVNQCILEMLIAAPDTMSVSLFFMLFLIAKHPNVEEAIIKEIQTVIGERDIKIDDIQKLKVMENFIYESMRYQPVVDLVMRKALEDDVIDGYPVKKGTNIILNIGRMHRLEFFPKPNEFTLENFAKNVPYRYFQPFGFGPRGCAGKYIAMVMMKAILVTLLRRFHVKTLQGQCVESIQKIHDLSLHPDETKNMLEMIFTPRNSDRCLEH

As to `CCC(C)c1cc([N+](=O)[O-])cc([N+](=O)[O-])c1O` (centres undefined), the Potency result is “inactive and 27.3 µM (active)” in experiment [1]; “inactive and 30.6 µM (active)” in [2]; “inactive and 27.3 µM (active)” in experiment [3]; 27.3 µM (active) in experiment [4]; “inactive and 4.86 µM (active)” in experiment [10]; “inactive and 30.6 µM (active)” in the experiment with Aromatase (Homo sapiens). Further, the Potency entry in [5], in experiment [6], in [7], in experiment [8] and in [9] was “inactive” throughout.
On to `O=Cc1ccco1`, for which the Potency entry in experiment [1], in [2], in experiment [3], in [11], in [4] and in [12] was “inactive” each time. The Potency result (in [5]; in experiment [6]; in experiment [10]; in the experiment with Aromatase (Homo sapiens)) was “inactive” each time.
As for `C[C@]12CCC(=O)C[C@@H]1CC[C@@H]1[C@@H]2CC[C@]2(C)[C@@H](O)CC[C@@H]12`, the Potency is 26.6 µM (active) and inactive in experiment [1]; 48 µM (active) in experiment [12]. Also, the Potency entry (in [3]; in experiment [4]; in experiment [5]; in experiment [6]; in experiment [10]; with Aromatase (Homo sapiens)) was “inactive” in each case.
As to `NNC(N)=S`, the Potency in [1] was 28.4 µM (active); in [2], 20.1 µM (active); in [3], 28.4 µM (active); in the experiment with Aromatase (Homo sapiens) it was 50.4 µM (active) and inactive. Moreover, the Potency entry in [4], in experiment [12], in experiment [5], in experiment [7], in experiment [8] and in [9] was “inactive” throughout. Moreover, the Potency entry in experiment [10] was “inactive”.
Consider `CC(C)(c1cc(Cl)c(O)c(Cl)c1)c1cc(Cl)c(O)c(Cl)c1`, for which the Potency entry (in experiment [1]; in experiment [2]; in experiment [3]; in experiment [10]; with Aromatase (Homo sapiens)) was “inactive” each time. Also, the Potency entry in experiment [4] is “inactive and 61.1 µM (active)”; in [12], 21.7 µM (active) and 48.6 µM (active).
Consider `CC(O)CCO` (centres undefined), for which the Potency entry in experiment [1], in experiment [3], in [13], in experiment [4], in experiment [12] and in [5] was “inactive” each time. The Potency result (in experiment [6]; in experiment [10]; in the experiment with Aromatase (Homo sapiens)) was “inactive” in each case. Moreover, the Potency entry in experiment [2] is “inactive and 68.6 µM (active)”.
Take `N#Cc1cc(Br)c(O)c(Br)c1`: the values for the activity change in [14] (setting [19]) and in experiment [14] (at 70.3 µM (top of the series)) were -6.84% (active) and -3.58% (inactive), respectively. In addition, the Potency result in [13], in experiment [4], in experiment [5], in experiment [6], in [7] and in experiment [10] was “inactive” each time. Moreover, in the experiment with Aromatase (Homo sapiens), the Potency entry was “inactive”. The Potency in experiment [15] is 61.1 µM (active); in experiment [12], 68.5 µM (active); in [9] it was 68.5 µM (active) and 52.5 µM (active).
Take `Cc1c(COC(=O)[C@@H]2[C@H](/C=C(\Cl)C(F)(F)F)C2(C)C)cccc1-c1ccccc1`: the Potency result in experiment [1], in experiment [2], in experiment [3], in experiment [11], in experiment [13] and in experiment [5] was “inactive” in each case. Also, the Potency result (in experiment [16]; in [7]; in experiment [8]; in experiment [10]; with Aromatase (Homo sapiens)) was “inactive” each time. In addition, the Potency in experiment [12] is 15 µM (active) and 15.3 µM (active); in experiment [6], 26.9 µM (active).
Consider `CC1(C)C(C=C(Cl)Cl)C1C(=O)OC(C#N)c1cccc(Oc2ccccc2)c1` (centres undefined), for which the Potency result in [2], in [11], in [13], in experiment [4], in [5] and in experiment [6] was “inactive” in each case. Also, the Potency result (in experiment [7]; in [8]; in experiment [9]; in experiment [10]; with Aromatase (Homo sapiens)) was “inactive” throughout. Further, the Potency in experiment [3] is 61.1 µM (active).
For `CCC(C)(C)c1ccc(O)cc1`, the Potency entry in experiment [1] was “inactive and 54.5 µM (active)”; in [2], “inactive and 61.8 µM (active) and 30.6 µM (active)”; in experiment [3], “inactive and 54.5 µM (active)”; in experiment [7] it was “inactive and 15.7 µM [inconclusive] (active) and 55 µM [activator] (active)”; in experiment [8], 17.4 µM (active) and 24.3 µM (active). The Potency result in experiment [13], in experiment [4], in experiment [12], in experiment [5], in [6] and in experiment [9] was “inactive” in each case. Besides, the Potency entry (in experiment [10]; with Aromatase (Homo sapiens)) was “inactive” throughout.
`Clc1nc(Cl)nc(Cl)n1`: the Potency in experiment [1] is 15.4 µM (active); in experiment [2] it was “inactive and 15.4 µM (active)”; in experiment [3], “inactive and 13.7 µM (active)”. In addition, the Potency result in experiment [11], in [4], in [12], in [5], in [6] and in [7] was “inactive” throughout. Moreover, the Potency result (in experiment [9]; in experiment [10]; in the experiment with Aromatase (Homo sapiens)) was “inactive” in each case.
As for `c1cc(OCC2CO2)ccc1Cc1ccc(OCC2CO2)cc1` (centres undefined), the Potency in experiment [1] is 13.7 µM (active); in [2], 2.44 µM (active) and 1.54 µM (active); in [3], 61.4 µM (active) and 15.4 µM (active); in [4], 43.5 µM (active) and 48.6 µM (active); in experiment [12] it was 24.4 µM (active) and 21.7 µM (active). In addition, the Potency entry in [17], in experiment [18], in experiment [14] (setting [19]), in experiment [13], in experiment [15] and in experiment [5] was “inactive” throughout. In addition, the Potency result (in [6]; in experiment [7]; in experiment [8]; in experiment [9]; in experiment [10]; with Aromatase (Homo sapiens)) was “inactive” in each case.
Take `CCCCCCOC(=O)c1ccccc1C(=O)OCCCCCC`: the Potency entry in experiment [1] was “inactive and 30.6 µM (active)”. The Potency result in experiment [2], in [3], in experiment [4], in experiment [12], in experiment [5] and in experiment [6] was “inactive” in each case. Moreover, the Potency result (in experiment [7]; in experiment [8]; in experiment [9]; in experiment [10]; in the experiment with Aromatase (Homo sapiens)) was “inactive” throughout.
For the compound `COc1ccc(C(CN(C)C)C2(O)CCCCC2)cc1` (centres undefined), the Potency entry in experiment [1], in [2], in experiment [3], in [11], in experiment [13] and in experiment [4] was “inactive” each time. Moreover, the Potency result (in [12]; in experiment [5]; in [6]; in experiment [10]; with Aromatase (Homo sapiens)) was “inactive” in each case.
As for `Oc1c(Cl)c(Cl)c(Cl)c(Cl)c1Cl`, the Potency entry (in experiment [2]; in experiment [13]; in experiment [5]; in experiment [7]; in experiment [10]; with Aromatase (Homo sapiens)) was “inactive” each time. Further, the Potency in experiment [4] is 26.8 µM (active); in experiment [12] it was 8.46 µM (active) and 27.2 µM (active); in experiment [16], 8.54 µM [inconclusive] (active); in experiment [9], 59.9 µM (active) and 27.2 µM (active).
